# Experimental data published in paper PMC7862700, “An all-to-all approach to the identification of sequence-specific readers for epigenetic DNA modifications on cytosine”.
# Tests used:
# Assay in all cases: DAPPL (digital affinity profiling via proximity ligation, sequencing); 10 mM Tris-HCl pH 7.5, 50 mM NaCl, 1 mM DTT, 4% glycerol, room temperature, 30 min; GST-TFs on glutathione beads, 16-mer random dsDNA library, 0.1% formaldehyde crosslink after washing; high values mean tight binding
# Conditions in all cases: protein: recombinant; tags: N-terminal GST; dsDNA, one strand shown
# FLI1 = molecular target: T1, FLI1 (Homo sapiens, UniProt Q01543 1-452)
# T1 sequence: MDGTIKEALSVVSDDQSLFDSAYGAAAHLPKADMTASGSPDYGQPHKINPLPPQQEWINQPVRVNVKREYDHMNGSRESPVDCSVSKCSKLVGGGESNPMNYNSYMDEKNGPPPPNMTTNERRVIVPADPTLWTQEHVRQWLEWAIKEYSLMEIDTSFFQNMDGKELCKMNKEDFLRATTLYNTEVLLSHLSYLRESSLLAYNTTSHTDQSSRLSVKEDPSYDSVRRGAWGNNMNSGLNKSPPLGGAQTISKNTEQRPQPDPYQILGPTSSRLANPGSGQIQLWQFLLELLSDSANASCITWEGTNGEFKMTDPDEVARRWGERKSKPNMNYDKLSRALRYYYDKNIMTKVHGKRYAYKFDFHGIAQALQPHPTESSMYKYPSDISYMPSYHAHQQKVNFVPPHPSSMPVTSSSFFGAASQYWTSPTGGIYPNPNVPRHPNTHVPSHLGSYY
# In short: (§1)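 Pools were built from human transcription factors expressed in yeast as GST fusions, captured on glutathione beads and DNA-barcoded, along with a tag-only sample. Incubation with 200 nmole of a 16-mer random double-stranded DNA library lasted 30 min at room temperature in Tris/NaCl/DTT/glycerol buffer, and was followed by washing, 0.1% formaldehyde crosslinking, proximity ligation, PCR amplification and Illumina NextSeq500 sequencing. Binding signal is the quotient of each hexamer's read frequency for a factor and its frequency for the tag-only sample.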
# ELK1 = molecular target: T2, ELK1 (Homo sapiens, UniProt P19419 1-428)
# T2 sequence: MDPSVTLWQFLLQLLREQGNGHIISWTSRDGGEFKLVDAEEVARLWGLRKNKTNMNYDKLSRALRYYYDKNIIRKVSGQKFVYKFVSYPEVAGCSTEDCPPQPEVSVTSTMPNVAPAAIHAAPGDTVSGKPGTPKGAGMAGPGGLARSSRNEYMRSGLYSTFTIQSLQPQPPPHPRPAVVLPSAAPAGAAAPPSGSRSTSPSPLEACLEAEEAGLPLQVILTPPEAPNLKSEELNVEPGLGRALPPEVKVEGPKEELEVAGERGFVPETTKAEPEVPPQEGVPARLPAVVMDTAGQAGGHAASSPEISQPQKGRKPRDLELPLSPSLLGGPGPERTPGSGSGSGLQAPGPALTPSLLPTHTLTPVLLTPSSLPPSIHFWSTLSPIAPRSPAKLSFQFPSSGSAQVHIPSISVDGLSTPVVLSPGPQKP
# In short: as §1
# GABPA = molecular target: T3, GABPA (Homo sapiens, UniProt Q06546 1-454)
# T3 sequence: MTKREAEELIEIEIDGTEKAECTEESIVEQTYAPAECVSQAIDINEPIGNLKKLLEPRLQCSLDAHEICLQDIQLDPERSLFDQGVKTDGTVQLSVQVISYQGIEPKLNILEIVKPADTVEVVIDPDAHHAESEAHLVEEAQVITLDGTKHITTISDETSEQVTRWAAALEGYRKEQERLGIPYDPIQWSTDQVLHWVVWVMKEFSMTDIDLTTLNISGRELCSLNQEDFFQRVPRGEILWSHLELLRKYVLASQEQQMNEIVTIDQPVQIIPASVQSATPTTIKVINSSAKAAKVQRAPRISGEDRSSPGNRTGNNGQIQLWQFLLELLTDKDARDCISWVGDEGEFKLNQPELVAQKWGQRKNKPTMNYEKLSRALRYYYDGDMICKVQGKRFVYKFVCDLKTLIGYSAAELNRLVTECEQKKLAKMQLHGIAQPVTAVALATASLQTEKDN
# In short: as §1
# ERG = molecular target: T4, ERG (Homo sapiens, UniProt P11308 1-479)
# T4 sequence: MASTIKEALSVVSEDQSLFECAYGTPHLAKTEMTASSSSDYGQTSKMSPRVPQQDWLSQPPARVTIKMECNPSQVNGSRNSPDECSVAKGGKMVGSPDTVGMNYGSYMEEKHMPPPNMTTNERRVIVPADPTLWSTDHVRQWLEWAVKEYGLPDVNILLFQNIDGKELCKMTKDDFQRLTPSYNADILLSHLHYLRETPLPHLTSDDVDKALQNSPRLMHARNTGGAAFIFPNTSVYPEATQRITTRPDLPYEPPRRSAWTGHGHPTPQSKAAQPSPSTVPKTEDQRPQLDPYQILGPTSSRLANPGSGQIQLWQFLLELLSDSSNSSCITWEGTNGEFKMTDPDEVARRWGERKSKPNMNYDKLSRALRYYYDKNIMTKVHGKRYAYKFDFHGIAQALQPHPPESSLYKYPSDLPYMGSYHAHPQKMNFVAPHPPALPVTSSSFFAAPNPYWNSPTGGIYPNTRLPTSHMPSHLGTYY
# In short: as §1
# ELF1 = ELF1 (Homo sapiens, UniProt P32519 1-619)
# Sequence of ELF1 (P32519 whole entry): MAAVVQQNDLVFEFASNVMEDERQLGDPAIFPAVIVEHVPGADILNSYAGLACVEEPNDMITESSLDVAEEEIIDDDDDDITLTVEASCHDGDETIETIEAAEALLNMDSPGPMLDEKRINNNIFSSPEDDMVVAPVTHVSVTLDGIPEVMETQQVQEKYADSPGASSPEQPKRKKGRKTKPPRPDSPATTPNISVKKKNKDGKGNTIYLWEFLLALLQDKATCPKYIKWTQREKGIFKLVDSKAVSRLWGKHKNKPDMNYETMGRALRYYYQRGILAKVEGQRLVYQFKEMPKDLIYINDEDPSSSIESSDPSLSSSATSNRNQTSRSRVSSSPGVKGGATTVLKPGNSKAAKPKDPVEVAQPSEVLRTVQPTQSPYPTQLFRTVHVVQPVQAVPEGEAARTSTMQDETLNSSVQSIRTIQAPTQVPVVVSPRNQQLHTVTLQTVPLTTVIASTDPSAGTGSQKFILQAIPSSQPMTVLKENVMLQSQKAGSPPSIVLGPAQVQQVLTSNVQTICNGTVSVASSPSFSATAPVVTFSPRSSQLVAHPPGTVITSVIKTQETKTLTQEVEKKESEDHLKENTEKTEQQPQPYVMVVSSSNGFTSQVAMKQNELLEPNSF
# In short: as §1
# EHF = molecular target: T5, EHF (Homo sapiens, UniProt Q9NZC4 1-300)
# T5 sequence: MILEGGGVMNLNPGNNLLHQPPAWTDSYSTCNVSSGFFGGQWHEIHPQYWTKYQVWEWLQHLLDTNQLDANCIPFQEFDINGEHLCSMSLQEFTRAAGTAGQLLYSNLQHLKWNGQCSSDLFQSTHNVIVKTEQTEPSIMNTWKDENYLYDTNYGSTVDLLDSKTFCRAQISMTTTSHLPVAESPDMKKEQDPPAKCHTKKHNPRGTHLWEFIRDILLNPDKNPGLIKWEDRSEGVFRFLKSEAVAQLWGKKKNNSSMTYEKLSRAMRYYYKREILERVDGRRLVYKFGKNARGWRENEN
# In short: as §1
# SPI1 = SPI1 (Homo sapiens, UniProt P17947 1-270)
# In short: as §1
# SPIB = SPIB (Homo sapiens, UniProt Q01892 1-262)
# Sequence of SPIB (Q01892 whole entry): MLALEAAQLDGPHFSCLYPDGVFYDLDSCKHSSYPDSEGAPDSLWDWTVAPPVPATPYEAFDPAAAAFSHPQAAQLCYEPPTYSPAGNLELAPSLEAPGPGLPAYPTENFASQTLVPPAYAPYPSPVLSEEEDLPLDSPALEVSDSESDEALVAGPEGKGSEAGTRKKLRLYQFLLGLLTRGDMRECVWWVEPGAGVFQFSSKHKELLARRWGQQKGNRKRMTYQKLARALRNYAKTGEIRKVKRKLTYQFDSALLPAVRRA
# In short: as §1
# FEV = molecular target: T6, FEV (Homo sapiens, UniProt Q99581 1-238)
# T6 sequence: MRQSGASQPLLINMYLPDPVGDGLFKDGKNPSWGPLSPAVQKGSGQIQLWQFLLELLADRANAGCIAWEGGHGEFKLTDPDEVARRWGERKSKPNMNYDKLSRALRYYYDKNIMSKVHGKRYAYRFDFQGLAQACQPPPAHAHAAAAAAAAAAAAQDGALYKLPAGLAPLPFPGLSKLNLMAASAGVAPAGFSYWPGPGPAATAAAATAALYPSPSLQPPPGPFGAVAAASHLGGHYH
# In short: as §1
# ETV5 = ETV5 (Homo sapiens, UniProt P41161 1-510)
# Sequence of ETV5 (P41161 whole entry): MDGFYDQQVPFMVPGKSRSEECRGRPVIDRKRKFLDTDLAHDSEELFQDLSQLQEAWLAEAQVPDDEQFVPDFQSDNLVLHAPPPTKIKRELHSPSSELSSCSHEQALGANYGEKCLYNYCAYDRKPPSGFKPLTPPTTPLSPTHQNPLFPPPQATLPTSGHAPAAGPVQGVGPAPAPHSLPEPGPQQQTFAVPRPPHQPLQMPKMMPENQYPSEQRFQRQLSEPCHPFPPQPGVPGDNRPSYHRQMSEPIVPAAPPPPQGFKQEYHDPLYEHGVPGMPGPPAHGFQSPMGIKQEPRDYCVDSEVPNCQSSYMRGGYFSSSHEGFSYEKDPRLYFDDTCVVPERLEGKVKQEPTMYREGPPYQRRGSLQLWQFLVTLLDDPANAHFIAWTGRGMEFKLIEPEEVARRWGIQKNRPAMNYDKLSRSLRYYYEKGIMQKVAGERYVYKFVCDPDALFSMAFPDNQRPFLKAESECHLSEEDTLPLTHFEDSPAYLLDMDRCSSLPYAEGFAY
# In short: as §1
sequence,measurement,setting,value
ATTGGC,binding signal,FLI1,"1.23 fold enrichment (6-mer frequency, TF over GST control)"
same,binding signal,ELK1,"1.11 fold enrichment (6-mer frequency, TF over GST control)"
same,binding signal,GABPA,"1.09 fold enrichment (6-mer frequency, TF over GST control)"
same,binding signal,ERG,"1.05 fold enrichment (6-mer frequency, TF over GST control)"
same,binding signal,ELF1,"1.13 fold enrichment (6-mer frequency, TF over GST control)"
same,binding signal,EHF,"1.15 fold enrichment (6-mer frequency, TF over GST control)"
same,binding signal,SPI1,"1.01 fold enrichment (6-mer frequency, TF over GST control)"
same,binding signal,SPIB,"1.13 fold enrichment (6-mer frequency, TF over GST control)"
same,binding signal,FEV,"1.13 fold enrichment (6-mer frequency, TF over GST control)"
same,binding signal,ETV5,"1.07 fold enrichment (6-mer frequency, TF over GST control)"
